Screens (PubChem BioAssay)
DENV2 CPE: protects cells from dengue virus 2 cytopathic effect | DENV2-infected cells, cytopathic effect rescue, plate reader | CPE inhibition, % at 9.99 µM | hit rate 1.7% among 350,000 | AID 651640; in the data active = CPE inhibition above about 20%, passing the limit was not always enough; inconclusive = no clear call, values can overlap the other calls; tested in BHK-21 cells;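 also: 0% = median of neutral control wells and 100% = median of positive control wells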
Rtt109 HAT inh: inhibitors of Candida albicans Rtt109/Vps75 histone acetyltransferase. Q5AAJ8. purified Rtt109/Vps75, ThioGlo CoA-SH fluorescence, 4 h. inhibition, % at 34.9 µM. hit rate 0.16% among 330,000;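 active = inhibition of at least 50% in every replicate; inconclusive = best replicate reaches 50% inhibition but some replicates fall short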
Target sequence (Q5AAJ8 whole entry, looked up): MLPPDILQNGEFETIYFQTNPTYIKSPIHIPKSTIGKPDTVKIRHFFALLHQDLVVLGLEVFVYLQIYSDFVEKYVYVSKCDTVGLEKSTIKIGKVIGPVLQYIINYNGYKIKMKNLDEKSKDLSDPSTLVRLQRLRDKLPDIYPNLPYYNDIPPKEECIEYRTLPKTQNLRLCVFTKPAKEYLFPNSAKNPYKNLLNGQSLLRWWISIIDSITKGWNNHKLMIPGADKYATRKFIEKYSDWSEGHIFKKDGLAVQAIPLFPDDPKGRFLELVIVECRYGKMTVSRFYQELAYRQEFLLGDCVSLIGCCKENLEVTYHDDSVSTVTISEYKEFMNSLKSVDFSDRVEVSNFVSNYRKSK
N-glyco inh: N-linked glycosylation inhibition. D54 ERlucT glycosylation luciferase reporter, 24 h; percent of 100 nM tunicamycin response. reporter increase, % at 12.5 µM. hit rate 0.23% among 360,000;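 active = mean luciferase reporter signal, scaled so untreated is 0 and the glycosylation-blocking control 100, at or above a set limit in every replicate; inconclusive = mean reaches the limit but not every replicate does; inactive = mean below the limit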;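 also: luciferase carries N-glycosylation sites so blocking glycosylation raises the light; 0% = median of neutral control wells and 100% = median of 100 nM tunicamycin wells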
PglD DTNB: inhibitors of Campylobacter jejuni PglD acetyltransferase; inhibition, % at 12.5 µM; hit rate 0.098% among 360,000; purified PglD enzyme, DTNB colorimetric CoA detection; in the data active = inhibition above about 16%, passing the limit was not always enough; inconclusive = no clear call, values can overlap the other calls
* marks the source's active call; other numbers are inactive results; ! = not active in a repeat. Shown is part of a subset that was picked to be rich in hits.

Results for C[C@H](CO)N1C[C@H](C)[C@H](CN(C)C(=O)Nc2ccccc2F)Oc2ncc(-c3ccccc3)cc2C1=O ?
DENV2 CPE: 6; PglD DTNB: 0

Results for COCC#Cc1ccc2c(c1)O[C@@H](CN(C)Cc1ccncc1)[C@H](C)CN([C@H](C)CO)S2(=O)=O ?
DENV2 CPE: 20*; PglD DTNB: 1

How did CC(C)c1ccc(NC(=O)NC(C)c2ccc3c(c2)OCO3)cc1 (stereo not drawn) do in these assays?
DENV2 CPE: -6; Rtt109 HAT inh: 58*; N-glyco inh: -2; PglD DTNB: 1

What do the screens show for `CCC(=O)Nc1ccc2c(c1)C(=O)N(C)C[C@H](OC)[C@@H](C)CN(C(C)=O)[C@@H](C)CO2`?
DENV2 CPE: 54*; PglD DTNB: 4

How did COc1ccc(C(C(=O)NC2CCCC2)N2CCc3ccccc32)cc1 (stereo not drawn) do in these assays?
DENV2 CPE: 57*; Rtt109 HAT inh: -15; N-glyco inh: 0

How did Cc1ccccc1NC(=O)CCN1C(=O)c2ccccc2C1=O do in these assays?
DENV2 CPE: -7; Rtt109 HAT inh: -13; N-glyco inh: 2; PglD DTNB: 0

How did COc1ccc(CC(=O)N(Cc2ccccc2)c2ccc(C)cc2)cc1OC do in these assays?
DENV2 CPE: 6; Rtt109 HAT inh: 10; N-glyco inh: 31*; PglD DTNB: -1

Results for Cc1ccc(C=C2SC(=S)N(CCCC(=O)Nc3cccc(C(=O)O)c3)C2=O)cc1 ?
DENV2 CPE: -3; N-glyco inh: -1; PglD DTNB: 1

What do the screens show for `COc1cccc(-c2cn(CC[C@@H]3CC[C@H](NS(=O)(=O)Cc4ccccc4)[C@H](CO)O3)nn2)c1`?
DENV2 CPE: -6; PglD DTNB: -11

What do the screens show for `COc1cc2c(cc1OC)C(c1ccccc1)N(C(=O)c1ccco1)CC2` (stereo not drawn)?
DENV2 CPE: -1; Rtt109 HAT inh: 3; N-glyco inh: 34*; PglD DTNB: 4

Results for OC[C@@H]1CC[C@@H]2O[C@H](CCc3ccc(-c4ccccc4)cc3)[C@@H](n3cc(C4CC4)nn3)C[C@@H]2O1 ?
DENV2 CPE: 20*

What do the screens show for `COc1ccc2[nH]c3c(c2c1)CCN1C(=O)N([C@@H](C)C(=O)NC2CCCCC2C)C(=O)[C@]31C` (stereo partly drawn)?
DENV2 CPE: 48*; Rtt109 HAT inh: -10; N-glyco inh: -3; PglD DTNB: 4

What do the screens show for `C[C@H](CO)N1C[C@H](C)[C@@H](CN(C)C(=O)Nc2ccccc2)Oc2ccc(NC(=O)Nc3cccc4ccccc34)cc2C1=O`?
DENV2 CPE: 7; PglD DTNB: -2

How did CC1(C)N=C(SCC(=O)Nc2ccccc2)C(c2ccc(Cl)cc2)=N1 do in these assays?
Rtt109 HAT inh: 7; N-glyco inh: -1; PglD DTNB: 0

Results for COc1cccc(CNC(=O)C[C@H]2C=C[C@H](NC(=O)C3CCOCC3)[C@@H](CO)O2)c1 ?
DENV2 CPE: 21*; PglD DTNB: 0

How did COc1ccc2c3c([nH]c2c1)[C@@H](CO)N(C(C)=O)CC31CN(C(=O)Nc2ccc(F)cc2F)C1 do in these assays?
DENV2 CPE: 2

How did C[C@@H]1CN([C@@H](C)CO)C(=O)Cc2cc(NS(=O)(=O)c3cccs3)ccc2O[C@@H]1CN(C)Cc1ccc(-c2ccccc2)cc1 do in these assays?
DENV2 CPE: 44*; PglD DTNB: 2

What do the screens show for `C[C@H]1CN([C@@H](C)CO)C(=O)c2cc(-c3ccccc3)cnc2O[C@H]1CN(C)Cc1cccnc1`?
DENV2 CPE: -5; PglD DTNB: 0

Results for CCCCCCc1ccc(N2C[C@H](Cc3ccccc3)[C@@H](CC(=O)NCc3ccc(OC)cc3)C2=O)cc1 ?
DENV2 CPE: 16; Rtt109 HAT inh: 5; N-glyco inh: -5; PglD DTNB: 1

How did COc1ccc(S(=O)(=O)N(C)C[C@@H]2Oc3ccc(N(C)C)cc3CC(=O)N([C@@H](C)CO)C[C@@H]2C)cc1 do in these assays?
DENV2 CPE: 15; PglD DTNB: 7

Results for COC(=O)C[C@H]1CC[C@@H]2[C@H](COC[C@H](O)CN2S(=O)(=O)c2ccc(F)cc2)O1 ?
DENV2 CPE: -3; PglD DTNB: -1

What do the screens show for `C[C@H](CO)N1C[C@H](C)[C@@H](CN(C)S(=O)(=O)c2ccc(Cl)cc2)Oc2ccc(NS(=O)(=O)c3ccc(F)cc3)cc2CC1=O`?
DENV2 CPE: inconclusive; PglD DTNB: 2

How did O=C(C[C@H]1CC[C@@H]2[C@H](COC[C@@H](O)CN2C(=O)Nc2ccc(Cl)cc2)O1)NCC1CC1 do in these assays?
DENV2 CPE: -3; PglD DTNB: 4

Results for COc1ccc(NC(=O)Nc2cccc3c2O[C@H](CN(C)S(=O)(=O)c2ccc(F)cc2)[C@@H](C)CN([C@@H](C)CO)C3=O)cc1 ?
DENV2 CPE: 10; PglD DTNB: -1

Results for Cn1nnc2cc(NC(=O)Nc3ccccc3F)ccc21 ?
DENV2 CPE: 12; N-glyco inh: -10; PglD DTNB: 1

What do the screens show for `COCCNC(=S)N1CCc2cc(OC)c(OC)cc2C1c1cccs1` (stereo not drawn)?
Rtt109 HAT inh: 0; N-glyco inh: 59*; PglD DTNB: -1

Results for O=C(NCc1ccncn1)[C@@H]1[C@@H](CO)[C@@H]2Cn3c(ccc(-c4cccc(F)c4)c3=O)[C@@H]2N1CC1CC1 ?
DENV2 CPE: 5; PglD DTNB: 2

What do the screens show for `COc1ccc(NC(=O)Nc2ccc3c(c2)C(=O)N([C@H](C)CO)C[C@H](C)[C@H](CN(C)C(=O)NC(C)C)OCCCC[C@@H](C)O3)cc1`?
DENV2 CPE: -2; PglD DTNB: -1

Results for O=C(O)c1cccnc1SC1CC(=O)N(CCc2ccccc2)C1=O (stereo not drawn) ?
DENV2 CPE: -2; Rtt109 HAT inh: -6; N-glyco inh: 1; PglD DTNB: 4

How did Cc1cc(=O)nc2c3ccccc3n(C(C)C(=O)NCCN3CCOCC3)n12 (stereo not drawn) do in these assays?
DENV2 CPE: 35*; Rtt109 HAT inh: -1; N-glyco inh: 1; PglD DTNB: 1

What do the screens show for `COc1ccc(C=CC(=O)c2c(OC)cc(OC)c(OC)c2O)cc1`?
DENV2 CPE: -2; Rtt109 HAT inh: -3; N-glyco inh: 29*; PglD DTNB: -1

Results for C[C@H](CO)N1C[C@H](C)[C@@H](CN(C)Cc2ccc3c(c2)OCO3)Oc2c(NC(=O)C3CCCCC3)cccc2C1=O ?
DENV2 CPE: 122*!; Rtt109 HAT inh: 19; N-glyco inh: -2; PglD DTNB: 1
